# Hits are enriched below; roughly 1.8% of the tested compounds scored in any of these assays.
# VDR inh – Inhibitors of the vitamin D receptor (VDR): qHTS. VDR-SRC2-3 peptide fluorescence polarization, 2 h. 0.93% of 400,000 active. AID 504847, 2011. Vitamin D3 receptor (Homo sapiens), P11473. Potency, µM, most hits filed as inhibitors
#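 Measured by FP: displacement of SRC2-3 coactivator peptide from VDR by library compounds, following a two-hour ambient incubation.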
# rTrxR1 inhibitor – qHTS Assay for Inhibitors of Mammalian Selenoprotein Thioredoxin Reductase 1 (TrxR1): qHTS. Potency, µM (doses to about 114 µM), hits mostly inhibitors. AID 588453, 2011. recombinant rTrxR1, NADPH fluorescence consumption, selenite substrate. 1% of 390,000 active; also: nearly all actives have a fitted effect of over 65% in size
# Target sequence (O89049 whole entry, looked up): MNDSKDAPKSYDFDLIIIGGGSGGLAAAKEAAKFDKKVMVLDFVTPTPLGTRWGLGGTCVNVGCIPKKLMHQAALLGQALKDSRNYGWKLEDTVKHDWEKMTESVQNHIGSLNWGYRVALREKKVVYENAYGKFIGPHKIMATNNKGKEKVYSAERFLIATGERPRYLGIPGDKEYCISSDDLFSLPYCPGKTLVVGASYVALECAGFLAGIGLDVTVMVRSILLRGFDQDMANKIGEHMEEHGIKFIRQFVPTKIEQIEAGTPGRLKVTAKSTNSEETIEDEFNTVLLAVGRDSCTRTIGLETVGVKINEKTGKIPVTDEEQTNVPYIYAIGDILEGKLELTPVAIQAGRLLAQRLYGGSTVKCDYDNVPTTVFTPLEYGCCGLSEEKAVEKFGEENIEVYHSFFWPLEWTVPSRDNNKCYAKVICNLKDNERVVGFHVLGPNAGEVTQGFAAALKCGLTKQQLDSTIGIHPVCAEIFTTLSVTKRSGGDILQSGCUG
#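 Rat TrxR1 (90 nM in the dispensed reagent) was pre-reduced with 400 uM NADPH for 5 min at room temperature, then incubated with compound for 15 min. After 400 uM selenite was added, NADPH fluorescence (Ex 340/Em 450 nm) was followed for 8 min.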
# Vif-A3G inh – qHTS for Inhibitors of Vif-A3G Interactions: qHTS. DNA dC->dU-editing enzyme APOBEC-3G (Homo sapiens), Q9HC16. HeLa A3G-eYFP + Vif (tagged APOBEC3G with the HIV-1 protein that degrades it), YFP fluorescence, overnight. Potency, µM (series often up to 46.1 µM), usual class: inhibitors. 0.076% of 410,000 active. AID 602310, 2012; also: nearly all actives have a fitted effect of over 60% in size
#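 Read-out is eYFP fluorescence (Ex 488/Em 500-530) from Vif-expressing HeLa A3G-eYFP cells; more signal means A3G escaped Vif-mediated degradation. Cells plated overnight, compound pinned in, incubated overnight at 37 deg C.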
# TrxR1 substrate – qHTS Assay for Substrates of Mammalian Selenoprotein Thioredoxin Reductase 1 (TrxR1): qHTS; Thioredoxin reductase 1, cytoplasmic (Rattus norvegicus), O89049; purified TrxR1 substrate turnover, NADPH consumption readout; Potency, µM (top dose mostly 114 µM); 0.01% of 390,000 active; also: nearly all actives have a fitted effect of over 50% in size
#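 Rat TrxR1, dispensed at 90 nM, was prereduced with 400 uM NADPH (final) for 5 min at ~22 deg C, then incubated with compound 15 min before 400 uM selenite. A first-read NADPH fluorescence drop versus no-compound background flagged substrates.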
# Vif-APOBEC3F blk – qHTS for Inhibitors of Vif-A3F Interactions: qHTS; HeLa A3F-eYFP + Vif (tagged APOBEC3F with the HIV-1 protein that degrades it), YFP fluorescence increase; Potency, µM (top dose mostly 46.1 µM); 0.2% of 390,000 active; AID 602313, 2012; also: nearly all actives have a fitted effect of over 65% in size
#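 HeLa cells stably expressing Vif plus C-terminally eYFP-tagged A3F were seeded, incubated overnight at 37 deg C, dosed with compound, incubated overnight again at 37 deg C. Yellow fluorescence (Ex 488/Em 500-530) reported blocked Vif-mediated A3F-eYFP degradation.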
# A number is an active result; i = inactive; ? = inconclusive; nt = not tested or not shown; ! = a repeat was not active; [ ] = dose if it differs, or a comment. Calls follow the shape of the dose curve; as a rule, active = well fitted curve in the direction sought with a large enough effect; inconclusive = small, poorly fitted or top-dose-only effect, or another doubt; inactive = no such curve, though single readings can be large; an effect the other way counts as inactive or inconclusive.
SMILES,VDR inh,rTrxR1 inhibitor,Vif-A3G inh,TrxR1 substrate,Vif-APOBEC3F blk
Cc1ccc(OCCOc2cccc(C=C3C(=O)NC(=O)NC3=O)c2)c(C)c1,?,7.9µM,i,i,i
C[C@@H]1CC[C@H]2[C@H](C)[C@H]3CC[C@@]4(O)[C@@H]5CC(=O)[C@H]6CC(=O)CC[C@]6(C)[C@H]5C[C@H]4[C@@H]3CN2C1,i,nt,nt,nt,nt
[Cl][Pt+2][Cl].[NH-]C1CCCCC1[NH-] (configuration not stated),50µM,?,i,i,i
CC[C@H](C)/C=C(C)/C=C/C1=CC2=C(Cl)C(=O)[C@@](C)(OC(C)=O)C(=O)C2=CO1,40µM,?,i,i,i
C[C@@H]1CC2C3CC=C4C[C@@H](O)CC[C@]4(C)C3CC[C@]2(C)[C@H]1O (some centres not stated),i,i,i,i,i
NC1CCCC[C@@H]1N (some centres not stated),i,nt,nt,nt,nt
CN1C(=O)/C(=C/C=C/c2ccco2)C(=O)NC1=S,?,?,i,i,i
CN1CCN(c2ccc(/C=C3\C(=O)NC(=S)N(c4cccc(Br)c4)C3=O)o2)CC1,?,?,22.4µM,i,25.1µM
CC(=O)CC(c1ccccc1)c1c(O)c2cccc(O)c2oc1=O (configuration not stated),i,nt,nt,nt,nt
O=C(c1cc2cc(Cl)ccc2[nH]1)N1CCC2(CC1)OCCO2,i,45µM,i,i,i
Cc1ccc(-n2sc3ccccc3c2=O)cc1,3.2µM,i,i,i,i
CCCN1CCc2cccc3c2[C@H]1Cc1ccc(O)c(O)c1-3,7.94µM!,23.8µM,i,?,i
Oc1c(C(Nc2cccnc2)c2ccccc2F)ccc2cccnc12 (configuration not stated),nt,1.4µM,i,i,nt
CCOP(=O)(C1=C(O)C(=O)C(C(C)(C)C)=CC1=O)c1ccccc1 (configuration not stated),?,4.47µM,i,i,i
COc1ccc(OC)c(N2C(=O)NC(=O)/C(=C/c3ccc([N+](=O)[O-])s3)C2=O)c1,?,?,i,i,i
CSc1ncc(/C=C2/C(=O)NC(=O)N(C)C2=O)cn1,?,14µM,i,i,i
CC1(C)CC(=O)C(C2(O)C(=O)NC(=O)NC2=O)=C(O)C1,45µM,i,i,i,i
Cc1cccc(N2C(=O)NC(=O)/C(=C\C=C\c3ccco3)C2=O)c1,?,?,?,i,?
COc1ccc(-c2nc3ccccc3c(=O)n2-c2ccc(OC)cc2)cc1,i,i,i,i,i
CCOC(=O)C(C)(CC)NC(=O)CSP(=S)(OCC)OCC (configuration not stated),i,i,i,i,i
Cc1cc(C)c(C(=O)CN2CCOCC2)c(C)c1,28µM,i,i,i,i
CN1C(=O)C(=Cc2ccc(Sc3ccccc3)o2)C(=O)N(C)C1=S,i,20µM,i,i,?
C(=C\c1ccccc1)/CN1CCN(CCOC(c2ccccc2)c2ccccc2)CC1,i,nt,nt,nt,nt
CCN1C(=O)/C(=C/c2ccc3c(c2)CCN3CCCCl)C(=O)NC1=S,i,28µM,i,i,?
COc1ccc(C(=O)CN2CCOCC2)cc1,nt,i,i,i,nt
SMILES,VDR inh,rTrxR1 inhibitor,Vif-A3G inh,TrxR1 substrate,Vif-APOBEC3F blk
[Cl-].[Cl-].[Hg+2],2.5µM,nt,nt,nt,nt
CC1CC2OC2/C=C\C=C/C(=O)Cc2c(Cl)c(O)cc(O)c2C(=O)O1 (configuration not stated),45µM,nt,nt,nt,nt
C[C@H]1CC[C@@H]2[C@@H](C)[C@H]3[C@H](C[C@H]4[C@@H]5CC=C6C[C@@H](O[C@@H]7O[C@H](CO)[C@H](O)[C@H](O[C@@H]8O[C@H](CO)[C@@H](O)[C@H](O)[C@H]8O)[C@H]7O[C@@H]7O[C@@H](C)[C@H](O)[C@@H](O)[C@H]7O)CC[C@]6(C)[C@H]5CC[C@]34C)N2C1,i,71µM,i,i,i
CC(C)C(O)(C(=O)OC[C@@H]1CC[N+]2([O-])CCCC12)C(C)O (some centres not stated),i,nt,nt,nt,nt
O=C1NC(=O)C(=Cc2cn(CCOc3ccc4c(c3)OCO4)c3ccccc23)C(=O)N1,i,i,?,i,?
Cc1ccc(S(=O)(=O)Oc2ccccc2C=C2C(=O)N(C)C(=O)N(C)C2=O)cc1,?,50.1µM,i,i,i
O=C1NC(=O)C(=Cc2cccc(OCCOc3ccccc3)c2)C(=O)N1,?,16µM,i,i,i
Cc1cccc(N2C(=O)NC(=O)/C(=C/c3ccc([N+](=O)[O-])o3)C2=O)c1,?,12.6µM,i,i,i
CN1CC[C@@]2(c3cccc(O)c3)Cc3nc4ccccc4cc3C[C@H]2C1,i,nt,nt,nt,nt
CCN(CC)C(=O)c1ccc(NC(=O)CCn2nc(-c3ccc(Cl)cc3)c3ccccc3c2=O)cc1,?,i,i,i,i
COc1ccc(/C=C2\C(=O)NC(=S)N(C)C2=O)cc1C,45µM,?,i,i,i
CCC(=O)C1=C(c2cccc([N+](=O)[O-])c2)N(C(=O)CC)n2c(nnc2C2CCCCC2)S1,i,i,i,i,?
C=CC[N+]1(C)CCC23c4c5ccc(O)c4O[C@H]2C(=O)CC[C@@]3(O)C1C5 (some centres not stated),i,nt,nt,nt,nt
COC(=O)C1=C(C(=O)OC)SC2(S1)C(C(=O)OC)=C(C(=O)OC)Sc1c2ssc1=O,2µM,?,i,?,i
CCOc1ccc(-c2nc3ccc(-c4nc5ccc(N6CCN(C)CC6)cc5[nH]4)cc3[nH]2)cc1,i,nt,nt,nt,nt
O=C1NC(=O)C(=Cc2ccc(OCCOc3ccc([N+](=O)[O-])cc3)cc2)C(=O)N1,50µM,35µM,i,i,i
CCc1cccc(C)c1N(C(=O)CCl)C(C)COC (configuration not stated),i,nt,nt,nt,nt
CC1(c2ccc(Cl)cc2Cl)OCC(Cn2cncn2)O1 (configuration not stated),i,i,i,i,i
COC[C@H]1OC(=O)c2coc3c2[C@@]1(C)C1=C(C3=O)[C@@H]2CCC(=O)[C@@]2(C)C[C@H]1OC(C)=O,71µM,i[11.4 µM],?,i[11.4 µM],i
